Laboratory results: PubChem BioAssay (NCI)
This is part of a sample that, as a whole, favours compounds with a hit. Of some 79,000 tested, about 15% had one in any assay. A number with no mark means an inactive call. Activity calls are given as the source filed them. No stated cut-off is given here; in the data, active means growth inhibition above about 70%; inactive means the rest.

Legend:
[1] = NCI Yeast Anticancer Drug Screen. Data for the rad50 strain (AID 155);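 further: 0% = growth of vehicle-only cultures of the same strain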; conditions: S. cerevisiae rad50 strain growth inhibition, stronger effect = higher value
Outline: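 Growth of the mutant yeast was measured after compound exposure and referenced to vehicle-treated cultures.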

[2] = NCI Yeast Anticancer Drug Screen. Data for the mec2-1 strain (AID 157); conditions: S. cerevisiae mec2-1 strain, stronger effect = higher value
Outline: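 Yeast mec2-1 mutant treated with compound. Readout: growth inhibition vs vehicle controls.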

[3] = NCI Yeast Anticancer Drug Screen. Data for the sgs1 mgt1 strain (AID 161);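 further: 0% = growth of cultures given vehicle only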; conditions: S. cerevisiae sgs1 mgt1 strain, stronger effect = higher value
Outline: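 Mutant yeast exposed to compound; growth scored against vehicle-only wells.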

[4] = NCI Yeast Anticancer Drug Screen. Data for the cln2 rad14 strain (AID 165);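 further: 0% = growth equal to vehicle treated cultures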; conditions: S. cerevisiae cln2 rad14 strain, stronger effect = higher value
Outline: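 cln2 rad14 yeast strain; compound exposure; growth inhibition read vs vehicle controls.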

[5] = NCI Yeast Anticancer Drug Screen. Data for the bub3 strain (AID 167); conditions: S. cerevisiae bub3 mutant strain, stronger effect = higher value
Outline: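 Whole-cell yeast assay. The mutant strain was incubated with compounds, and growth inhibition was determined by comparison with vehicle-treated cells.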

[6] = NCI Yeast Anticancer Drug Screen. Data for the mlh1 rad18 strain (AID 175); conditions: S. cerevisiae mlh1 rad18 strain growth inhibition, stronger effect = higher value
Outline: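 Yeast w/ defined DNA-repair lesions; compound exposure; growth vs vehicle controls → % inhibition.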

[7] = at 5.0 µM (retest, dose inferred, filed as 0.5)
[8] = at 50.0 µM (retest, dose inferred, filed as 5.0)

Compound: O=C1C(SCCO)=C(SCCO)C(=O)c2ccccc21
- growth inhibition [1, 7]: 8%
- growth inhibition [1, 8]: 87% (active)
- growth inhibition ([1]; at 50.0 µM): 87% (active)
- growth inhibition [2, 7]: 20%
- growth inhibition [2, 8]: 61%
- growth inhibition ([2]; at 50.0 µM): 57.5%
- growth inhibition [3, 7]: 16%
- growth inhibition [3, 8]: 66%
- growth inhibition ([3]; at 50.0 µM): 66.7%
- growth inhibition [4, 7]: -4%
- growth inhibition [4, 8]: 48%
- growth inhibition ([4]; at 50.0 µM): 17.8%
- growth inhibition [5, 7]: 44%
- growth inhibition [5, 8]: 83% (active)
- growth inhibition ([5]; at 50.0 µM): 89.3% (active)
- growth inhibition [6, 7]: 17%
- growth inhibition [6, 8]: 77% (active)
- growth inhibition ([6]; at 50.0 µM): 93.7% (active)

Compound: C[N+](C)(C)CCCCCCCCCCC(=O)N/N=C/c1ccc([N+](=O)[O-])o1
- growth inhibition [1, 7]: 6%
- growth inhibition [1, 8]: 8%
- growth inhibition ([1]; at 50.0 µM): 9.85%
- growth inhibition [2, 7]: 2%
- growth inhibition [2, 8]: 7%
- growth inhibition ([2]; at 50.0 µM): 4.35%
- growth inhibition [3, 7]: 6%
- growth inhibition [3, 8]: 18%
- growth inhibition ([3]; at 50.0 µM): 48.9%
- growth inhibition [4, 7]: 2%
- growth inhibition [4, 8]: 2%
- growth inhibition ([4]; at 50.0 µM): 32.3%
- growth inhibition [5, 7]: 0%
- growth inhibition [5, 8]: -3%
- growth inhibition ([5]; at 50.0 µM): -3.85%
- growth inhibition [6, 7]: 9%
- growth inhibition [6, 8]: 15%
- growth inhibition ([6]; at 50.0 µM): 64.6%

Compound: CCOc1ccc(/C=C\c2ccnc3ccccc23)cc1OCC
- growth inhibition [1, 7]: -5%
- growth inhibition [1, 8]: 97% (active)
- growth inhibition ([1]; at 50.0 µM): 98.3% (active)
- growth inhibition [2, 7]: -1%
- growth inhibition [2, 8]: 99% (active)
- growth inhibition ([2]; at 50.0 µM): 97% (active)
- growth inhibition [3, 7]: 1%
- growth inhibition [3, 8]: 99% (active)
- growth inhibition ([3]; at 50.0 µM): 50.9%
- growth inhibition [4, 7]: -3%
- growth inhibition [4, 8]: 99% (active)
- growth inhibition ([4]; at 50.0 µM): 98.2% (active)
- growth inhibition [5, 7]: 5%
- growth inhibition [5, 8]: 99% (active)
- growth inhibition ([5]; at 50.0 µM): 97.3% (active)
- growth inhibition [6, 7]: -13%
- growth inhibition [6, 8]: 98% (active)
- growth inhibition ([6]; at 50.0 µM): 96.3% (active)

Compound: C#CCNC(C)(C)C
- growth inhibition [1, 7]: 1%
- growth inhibition [1, 8]: 4%
- growth inhibition ([1]; at 50.0 µM): 98.5% (active)
- growth inhibition [2, 7]: -5%
- growth inhibition [2, 8]: 1%
- growth inhibition ([2]; at 50.0 µM): 99.4% (active)
- growth inhibition [3, 7]: -2%
- growth inhibition [3, 8]: -3%
- growth inhibition ([3]; at 50.0 µM): 86% (active)
- growth inhibition [4, 7]: -3%
- growth inhibition [4, 8]: 2%
- growth inhibition ([4]; at 50.0 µM): 98.7% (active)
- growth inhibition [5, 7]: 3%
- growth inhibition [5, 8]: -2%
- growth inhibition ([5]; at 50.0 µM): 99.7% (active)
- growth inhibition [6, 7]: -1%
- growth inhibition [6, 8]: 1%
- growth inhibition ([6]; at 50.0 µM): 99.1% (active)

Compound: CCN(CC)CCNC(=O)c1ccc2c(c1O)C(=O)c1ccccc1C2=O
- growth inhibition [1, 7]: 6%
- growth inhibition [1, 8]: 54%
- growth inhibition ([1]; at 50.0 µM): 57.3%
- growth inhibition [2, 7]: 27%
- growth inhibition [2, 8]: 24%
- growth inhibition ([2]; at 50.0 µM): 36%
- growth inhibition [3, 7]: 1%
- growth inhibition [3, 8]: 40%
- growth inhibition ([3]; at 50.0 µM): 60.5%
- growth inhibition [4, 7]: -10%
- growth inhibition [4, 8]: 23%
- growth inhibition ([4]; at 50.0 µM): 3.55%
- growth inhibition [5, 7]: -3%
- growth inhibition [5, 8]: 43%
- growth inhibition ([5]; at 50.0 µM): 33%
- growth inhibition [6, 7]: 9%
- growth inhibition [6, 8]: 44%
- growth inhibition ([6]; at 50.0 µM): 70% (active)

Compound: CCOC(=O)Cc1nc2ccccc2s1
- growth inhibition [1, 7]: 3%
- growth inhibition [1, 8]: 100% (active)
- growth inhibition ([1]; at 50.0 µM): 99.2% (active)
- growth inhibition [2, 7]: 2%
- growth inhibition [2, 8]: 100% (active)
- growth inhibition ([2]; at 50.0 µM): 99.6% (active)
- growth inhibition [3, 7]: 6%
- growth inhibition [3, 8]: 99% (active)
- growth inhibition ([3]; at 50.0 µM): 99.5% (active)
- growth inhibition [4, 7]: 6%
- growth inhibition [4, 8]: 98% (active)
- growth inhibition ([4]; at 50.0 µM): 99.2% (active)
- growth inhibition [5, 7]: 9%
- growth inhibition [5, 8]: 99% (active)
- growth inhibition ([5]; at 50.0 µM): 98.8% (active)
- growth inhibition [6, 7]: 2%
- growth inhibition [6, 8]: 99% (active)
- growth inhibition ([6]; at 50.0 µM): 99.3% (active)

Compound: CC(/C=C1\C(=O)N(C)C(CC(C)C(Cl)(Cl)Cl)C(=O)N1C)C(Cl)(Cl)Cl (configuration not stated)
- growth inhibition [1, 7]: 6%
- growth inhibition [1, 8]: 78% (active)
- growth inhibition ([1]; at 50.0 µM): 62.8%
- growth inhibition [2, 7]: 7%
- growth inhibition [2, 8]: 74% (active)
- growth inhibition ([2]; at 50.0 µM): 30.8%
- growth inhibition [3, 7]: 4%
- growth inhibition [3, 8]: 76% (active)
- growth inhibition ([3]; at 50.0 µM): 57.7%
- growth inhibition [4, 7]: 25%
- growth inhibition [4, 8]: 74% (active)
- growth inhibition ([4]; at 50.0 µM): 38.5%
- growth inhibition [5, 7]: 28%
- growth inhibition [5, 8]: 79% (active)
- growth inhibition ([5]; at 50.0 µM): 36.2%
- growth inhibition [6, 7]: 13%
- growth inhibition [6, 8]: 79% (active)
- growth inhibition ([6]; at 50.0 µM): 70.7% (active)

Compound: Cc1nn(C)c2ccc3ccccc3c(=O)c12
- growth inhibition [1, 7]: 9%
- growth inhibition [1, 8]: 66%
- growth inhibition ([1]; at 50.0 µM): 88.5% (active)
- growth inhibition [2, 7]: -1%
- growth inhibition [2, 8]: 44%
- growth inhibition ([2]; at 50.0 µM): 45%
- growth inhibition [3, 7]: 2%
- growth inhibition [3, 8]: 50%
- growth inhibition ([3]; at 50.0 µM): 42.6%
- growth inhibition [4, 7]: 18%
- growth inhibition [4, 8]: 47%
- growth inhibition ([4]; at 50.0 µM): 29.4%
- growth inhibition [5, 7]: -6%
- growth inhibition [5, 8]: 26%
- growth inhibition ([5]; at 50.0 µM): 32.6%
- growth inhibition [6, 7]: 11%
- growth inhibition [6, 8]: 81% (active)
- growth inhibition ([6]; at 50.0 µM): 76% (active)

Compound: CCOC(=O)C1=C(C)Oc2cc3c(cc2C1c1cc(OC)c(OC)c(OC)c1)OCO3 (configuration not stated)
- growth inhibition [1, 7]: 8%
- growth inhibition [1, 8]: 40%
- growth inhibition ([1]; at 50.0 µM): 54.6%
- growth inhibition [2, 7]: 11%
- growth inhibition [2, 8]: 64%
- growth inhibition ([2]; at 50.0 µM): 28.9%
- growth inhibition [3, 7]: -1%
- growth inhibition [3, 8]: 37%
- growth inhibition ([3]; at 50.0 µM): 47.3%
- growth inhibition [4, 7]: 11%
- growth inhibition [4, 8]: 89% (active)
- growth inhibition ([4]; at 50.0 µM): 19.1%
- growth inhibition [5, 7]: 36%
- growth inhibition [5, 8]: 94% (active)
- growth inhibition ([5]; at 50.0 µM): 55.6%
- growth inhibition [6, 7]: 12%
- growth inhibition [6, 8]: 83% (active)
- growth inhibition ([6]; at 50.0 µM): 45.8%
